“And” between values parts separate entries of the source, which are not always exact repeats. Equal values may be shown once. Among all 420,000 compounds or so, about 64,000 (15%) were called active. Roughly 27% stayed inconclusive and do not appear here. Calls follow the shape of the dose curve; as a rule, active = well fitted inhibition curve with a large enough effect; inconclusive = small, poorly fitted or top-dose-only effect; inactive = flat fitted curve, though single readings scatter. These entries were drawn from the full list. A call without a number means that no potency is given here.
Experiment: qHTS for Inhibitors of human tyrosyl-DNA phosphodiesterase 1 (TDP1): qHTS in cells in absence of CPT; also: nearly all actives have a fitted effect of over 55% in size
Conditions: DT40 Tdp1-/- hTDP1 cells, no CPT, ATP luminescence, 48 h; activity change, negative = growth inhibition: at 46.2 µM (top of the series)
Procedure, shortened: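 A cellular qHTS used chicken DT40 cells lacking endogenous Tdp1 but carrying stably transfected human TDP1. Compounds were applied without camptothecin, and cell growth kinetics were judged by ATP-dependent luminescence after ≥48 hr.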
Potency is read from the fitted curve at half-maximal effect.

Row | SMILES | Potency
1 | CCc1nc(Nc2ccc(NC(C)=O)cc2)c2oc3ccccc3c2n1 | inactive
2 | CCN(CC)C(=O)C1CCC(C)(C(=O)O)C1(C)C (stereo unspecified) | inactive
3 | COc1ccccc1C(=O)N(C1=NC(C)CS1)c1ccc(Cl)cc1 (stereo unspecified) | inactive
4 | COC(=O)/C=C/C(=O)NCc1ccco1 | inactive
5 | Cc1c(C(=O)OCC(=O)N2CCCC2=O)oc2ccccc12 | inactive
6 | c1ccc2c(CNn3cnnc3)cccc2c1 | inactive
7 | Cc1ccc(OCC(=O)NNC(=S)NCc2ccccc2)cc1 | inactive
8 | COc1ccc2c(c1OC)C(=O)N(c1ncn[nH]1)C2 | inactive
9 | CCOc1ccc2[nH]c(=O)c(CN(CCCO)C(C)=O)cc2c1 | inactive
10 | CCOc1ccc(CN(Cc2ccco2)S(=O)(=O)c2ccc(-n3cnnn3)c(OC)c2)cc1 | 16.4 µM (active)
11 | Cc1ccc(S(=O)(=O)NCCC(=O)Nc2ccc(C)c(Cl)c2)cc1C | inactive
12 | C=CCNC(=S)N/N=C/c1ccc(OCc2ccccc2)cc1 | inactive
13 | CCc1cc(C(=O)Nc2nnc(C3CC3)s2)sc1C | inactive
14 | O=C(COc1ccccc1O)NC1CCCC1 | inactive
15 | CN(CC(=O)Nc1ccc(Cl)cc1)C(=O)CNC(=O)c1ccc2ccccc2c1 | inactive
16 | Cc1ccc(S(=O)(=O)N2CCCCC2)cc1NC(=O)CCNC(=O)c1ccccc1 | inactive

Row | SMILES | Potency
17 | CCCNC(=O)C1(C)CCCN(Cc2cccc(C(F)(F)F)c2)C1 (stereo unspecified) | 25.9 µM (active)
18 | Cc1cc(NS(=O)(=O)c2ccc3oc(=O)c4ncn(C)c4c3c2)ccc1Br | inactive
19 | Cc1ccc(NS(=O)(=O)c2ccc(F)cc2)nc1 | inactive
20 | Cc1ccc(-c2cccc([C@H]3[C@@H]4C=CC[C@@H](C)[C@@H]4C(=O)N3Cc3ccccc3)c2)cc1 | 20.6 µM (active)
21 | CC(Oc1ccc(F)cc1)C(=O)N1CCN(c2ncccn2)CC1 (stereo unspecified) | inactive
22 | O=C(c1cc(-c2cccs2)on1)N1CCCCC1 | inactive
23 | COCCSc1nnc(NC(=O)c2cc(OC)c(OC)cc2[N+](=O)[O-])s1 | inactive
24 | COc1ccc(NC(=O)CSc2nnc(C3CC3)n2C)cc1S(=O)(=O)N1CCCCC1 | inactive
25 | COc1ccc(C2(O)C(=O)Nc3ccccc32)cc1 (stereo unspecified) | inactive
26 | O=C(CSc1nc2ccccc2nc1Cc1ccccc1)N1CCCCC1 | 18.4 µM (active)
27 | CCC(C)Cn1c(O)cc2nn(-c3nc4ccccc4s3)c(=O)c-2c1C (stereo unspecified) | 18.4 µM (active)
28 | CC1=C(C)CC(C(=O)NC(C)CCc2ccccc2)C(C(=O)O)C1 (stereo unspecified) | inactive
29 | CCOC(=O)c1cccc(NS(=O)(=O)c2cn(C)c(C)n2)c1 | inactive
30 | Brc1ccc(CN2CC[C@H]3C=CCc4cccc(c43)C2)cc1 | 15.8 µM (active) and 20.6 µM (active)
31 | O=c1c2ccccc2ncn1CCCCOc1ccccc1F | inactive
32 | CCn1nnnc1SCC(=O)c1ccc(C)cc1C | inactive

— PubChem BioAssay AID686978 (National Center for Advancing Translational Sciences (NCATS), 2013)
